Only a selection was taken, and hits are over-represented in it overall.
NOMO-1 viab: STK33 inhibitor candidate reducing NOMO-1 cell viability; NOMO-1 AML viability, CellTiter-Glo luminescence, 72 h; inhibition, % (test concentration not listed); 7.5% of 37,000 active; AID 2330; in the data active = inhibition above about 80%
PD-1 reverse act: reversal of PD-1 mediated T-cell inhibition; primary human CD4 T cells, PD-L1 beads, CellTiter-Glo 96 h; activation, % (test concentration not listed); 29,000 tested, under 10 active; AID 2316; call rule not given here;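 note: 0% = median vehicle wells and 100% = positive control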
STK33 kin inh: inhibitors of human STK33 kinase | 0.44% of 27,000 active | ADP-Glo luminescence, MBP substrate | AID 2322 | Q9BYT3 | inhibition, % at 12.5 µM; in the data active = inhibition above about 20%
Target sequence (Q9BYT3 whole entry, looked up): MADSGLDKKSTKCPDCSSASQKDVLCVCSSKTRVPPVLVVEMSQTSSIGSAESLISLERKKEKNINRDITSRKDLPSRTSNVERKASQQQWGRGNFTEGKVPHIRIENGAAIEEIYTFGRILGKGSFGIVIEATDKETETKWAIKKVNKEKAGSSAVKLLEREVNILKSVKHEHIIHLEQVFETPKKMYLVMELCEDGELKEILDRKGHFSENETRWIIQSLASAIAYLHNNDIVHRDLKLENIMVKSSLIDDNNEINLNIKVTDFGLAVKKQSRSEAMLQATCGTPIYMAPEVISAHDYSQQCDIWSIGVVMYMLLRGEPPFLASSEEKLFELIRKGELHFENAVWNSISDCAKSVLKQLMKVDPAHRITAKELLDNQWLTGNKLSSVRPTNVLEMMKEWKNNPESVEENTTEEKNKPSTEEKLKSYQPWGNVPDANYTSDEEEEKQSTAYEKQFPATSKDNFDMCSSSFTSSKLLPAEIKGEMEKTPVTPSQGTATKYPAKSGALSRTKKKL
The depositor's hits bear a star; · = no result given.

SMILES	NOMO-1 viab	PD-1 reverse act	STK33 kin inh
Cc1cccc(Nc2ncnc(N)c2[N+](=O)[O-])n1	1	·	5
C[C@@H]1CN([C@H](C)CO)C(=O)c2cccc(NS(=O)(=O)c3ccc(F)cc3)c2O[C@@H]1CN(C)Cc1ccc(C(F)(F)F)cc1	30	1	·
C=CCC1OC(=O)CCNC(=O)C(C)N(C)C(=O)C(C(C)C)N(C)C(=O)C(C(C)CC)NC(=O)C2CCCN2C1=O (stereo not given)	112*	1	-1
C[C@@H]1CN([C@H](C)CO)C(=O)c2cc(NC(=O)Nc3ccc(C(F)(F)F)cc3)ccc2O[C@@H]1CN(C)Cc1ccccc1	89*	-1	·
Cc1cc(C(=O)Nc2cccc3c2O[C@H](CN(C)Cc2ccc(Oc4ccccc4)cc2)[C@H](C)CN([C@@H](C)CO)C3=O)n(C)n1	2	1	·
C[C@@H]1CN([C@@H](C)CO)C(=O)c2cc(NC(=O)Cn3cnnn3)ccc2O[C@@H]1CN(C)Cc1ccc(-c2ccccc2)cc1	12	1	4
COc1ccc(S(=O)(=O)N(C)C[C@@H]2Oc3c(NC(=O)NC4CCCCC4)cccc3C(=O)N([C@@H](C)CO)C[C@H]2C)cc1	-2	·	·
CC1(C)C(=O)C=C[C@@]2(C)C1CC(=O)[C@@]1(C)C3=CC(=O)O[C@@H](c4ccoc4)[C@]3(C)CCC12 (stereo not given in full)	27	·	-6
COc1c(O)c2c(=O)cc(OC)c3c4c(OC)cc(=O)c5c(O)c(OC)c(C[C@@H](C)OC(=O)c6ccccc6)c(c(c1C[C@@H](C)OC(=O)Oc1ccc(O)cc1)c23)c54	142*	-10	0
CCOC(=O)N1CC=C2C(C1)C(c1cccc(C(F)(F)F)c1)C(C#N)=C(N)C2(C#N)C#N (stereo not given)	113*	-23	2
C[C@@H]1CCCCO[C@@H](CN(C)Cc2ccc(Cl)c(Cl)c2)[C@@H](C)CN([C@H](C)CO)C(=O)c2cc(NC(=O)Nc3ccc(F)cc3)ccc2O1	134*	-2	5
O=C(O)CSc1ccc(Br)c2cccc(C(=O)O)c12	3	2	3
C[C@H]1CN([C@@H](C)CO)C(=O)c2cccc(NS(=O)(=O)c3ccccc3)c2O[C@H]1CN(C)C(=O)NC1CCCCC1	10	0	·
C[C@@H]1CN([C@@H](C)CO)C(=O)c2cc(NC(=O)Nc3ccccc3)ccc2O[C@H]1CN(C)Cc1ccc(Oc2ccccc2)cc1	112*	-1	·
C[C@@H]1CN([C@H](C)CO)C(=O)c2cccc(NC(=O)Nc3cccc4ccccc34)c2O[C@@H]1CN(C)Cc1ccc(Cl)c(Cl)c1	62	-2	·
COC(=O)c1ccccc1NC(=O)COc1cc(C)c(Br)cc1C	7	0	0
C[C@H]1CN([C@@H](C)CO)C(=O)c2cccc(NC(=O)Nc3ccc4c(c3)OCO4)c2O[C@@H]1CN(C)Cc1ccccc1	55	·	·
C[C@@H]1CN([C@H](C)CO)C(=O)Cc2cc(NC(=O)CCCCCC(=O)Nc3ccccc3N)ccc2O[C@H]1CN(C)Cc1ccncc1	-4	2	·
C[C@H](CO)N1C[C@H](C)[C@H](CN(C)C(=O)Nc2ccc(F)cc2)Oc2c(NC(=O)Nc3cccc4ccccc34)cccc2C1=O	124*	-10	·
COc1ccc(CN(C)C[C@@H]2Oc3ccc(NS(=O)(=O)c4ccc(OC)cc4)cc3C(=O)N([C@@H](C)CO)C[C@@H]2C)cc1	11	0	·
Cc1ccc(S(=O)(=O)Nc2ccc3c(c2)C(=O)N([C@H](C)CO)C[C@H](C)[C@@H](CN(C)Cc2ccc(C(F)(F)F)cc2)OCCCC[C@@H](C)O3)cc1	112*	·	2
Cc1ccc(S(=O)(=O)Nc2ccc3c(c2)CC(=O)N([C@H](C)CO)C[C@@H](C)[C@H](CN(C)CC2CCCCC2)O3)cc1	84*	1	-1
COc1ccc(NC(=O)N(C)C[C@H]2Oc3c(NS(C)(=O)=O)cccc3C(=O)N([C@@H](C)CO)C[C@H]2C)cc1	9	2	·
Cc1noc(C)c1S(=O)(=O)Nc1ccc2c(c1)CC(=O)N([C@@H](C)CO)C[C@@H](C)[C@@H](CN(C)S(=O)(=O)c1ccc(Cl)cc1)O2	-3	-3	-1
Cc1nc2ccc(F)cc2c2c1CCN2c1ccc(Cl)cc1	107*	-6	·
Cc1ccc(S(=O)(=O)N(C)C[C@@H]2Oc3ccc(NC(=O)NC(C)C)cc3C(=O)N([C@H](C)CO)C[C@H]2C)cc1	13	0	·
COc1ccc(S(=O)(=O)Nc2ccc3c(c2)C(=O)N([C@H](C)CO)C[C@H](C)[C@H](CN(C)C(=O)Nc2ccc4c(c2)OCO4)O3)cc1	-10	·	·
C[C@@H]1CN([C@H](C)CO)C(=O)c2cc(NS(=O)(=O)c3cccs3)ccc2O[C@@H]1CN(C)Cc1ccncc1	16	·	·
COc1ccc(CN(C)C[C@H]2Oc3ccc(NC(=O)CCCCCC(=O)Nc4ccccc4N)cc3CC(=O)N([C@@H](C)CO)C[C@@H]2C)cc1	42	1	·
CCC(=O)Nc1nc2ccccc2n1CCCN(C)C	-8	1	-3
